Assay results taken from the supplement of paper PMC4466140.

What follows are binders tested against AgAbp1 (assay: SPOT peptide array binding signal intensity (averaged, normalized) (arbitrary units (background-subtracted, floor 0; scale differs between SH3 domains)); higher = stronger binding of the SH3 domain to the peptide).
Procedure, shortened: (§1)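 GST-SH3 fusions from four yeast species, purified on glutathione Sepharose, were incubated at 10 μg/ml overnight at 4°C on membranes of synthetic 15-mer peptides in which cysteines were replaced with serines. Binding signal is the normalized, background-subtracted spot intensity averaged over replicates, in domain-specific arbitrary units.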

Binder | SPOT peptide array binding signal intensity
NLPKRKPPKLQGPFS | 117

What follows are binders tested against AgBbc1 in the same assay as above.
Procedure, shortened: as §1

Binder | SPOT peptide array binding signal intensity
NLPKRKPPKLQGPFS | 7.75

These binders were tested against AgBem1-D1 in the same assay as above.
Procedure, shortened: as §1

Binder | SPOT peptide array binding signal intensity
NLPKRKPPKLQGPFS | 244

These binders were tested against AgBzz1-D1 in the same assay as above.
Procedure, shortened: as §1

Binder | SPOT peptide array binding signal intensity
NLPKRKPPKLQGPFS | 148

What follows are binders tested against AgBzz1-D2 in the same assay as above.
Procedure, shortened: as §1

Binder | SPOT peptide array binding signal intensity
NLPKRKPPKLQGPFS | 77.5

Each binder was assayed against AgCyk3 in the same assay as above.
Procedure, shortened: as §1

Binder | SPOT peptide array binding signal intensity
NLPKRKPPKLQGPFS | 2.5

These binders were tested against AgFus1 in the same assay as above.
Procedure, shortened: as §1

Binder | SPOT peptide array binding signal intensity
NLPKRKPPKLQGPFS | 64

What follows are binders tested against AgHof1 in the same assay as above.
Procedure, shortened: as §1

Binder | SPOT peptide array binding signal intensity
NLPKRKPPKLQGPFS | 37.5

Each binder was assayed against AgHse1 in the same assay as above.
Procedure, shortened: as §1

Binder | SPOT peptide array binding signal intensity
NLPKRKPPKLQGPFS | 1020

The binders below were run against AgLsb1 in the same assay as above.
Procedure, shortened: as §1

Binder | SPOT peptide array binding signal intensity
NLPKRKPPKLQGPFS | ≤ 0

The binders below were run against AgLsb4 in the same assay as above.
Procedure, shortened: as §1

Binder | SPOT peptide array binding signal intensity
NLPKRKPPKLQGPFS | 56

Each binder was assayed against AgMyo5 in the same assay as above.
Procedure, shortened: as §1

Binder | SPOT peptide array binding signal intensity
NLPKRKPPKLQGPFS | 4.75

These binders were tested against AgNbp2 in the same assay as above.
Procedure, shortened: as §1

Binder | SPOT peptide array binding signal intensity
NLPKRKPPKLQGPFS | 247

Each binder was assayed against AgRvs167 in the same assay as above.
Procedure, shortened: as §1

Binder | SPOT peptide array binding signal intensity
NLPKRKPPKLQGPFS | 2.67

Each binder was assayed against AgSho1 in the same assay as above.
Procedure, shortened: as §1

Binder | SPOT peptide array binding signal intensity
NLPKRKPPKLQGPFS | 12

The binders below were run against AgSla1-D1-D2 in the same assay as above.
Procedure, shortened: as §1

Binder | SPOT peptide array binding signal intensity
NLPKRKPPKLQGPFS | 258

The binders below were run against AgSla1-D3 in the same assay as above.
Procedure, shortened: as §1

Binder | SPOT peptide array binding signal intensity
NLPKRKPPKLQGPFS | 2

What follows are binders tested against CaAbp1-D1 in the same assay as above.
Procedure, shortened: as §1

Binder | SPOT peptide array binding signal intensity
NLPKRKPPKLQGPFS | 1870

What follows are binders tested against CaAbp1-D2 in the same assay as above.
Procedure, shortened: as §1

Binder | SPOT peptide array binding signal intensity
NLPKRKPPKLQGPFS | 1400

The binders below were run against CaBbc1 in the same assay as above.
Procedure, shortened: as §1

Binder | SPOT peptide array binding signal intensity
NLPKRKPPKLQGPFS | 51

These binders were tested against CaBem1-D1 in the same assay as above.
Procedure, shortened: as §1

Binder | SPOT peptide array binding signal intensity
NLPKRKPPKLQGPFS | 13

These binders were tested against CaBzz1-D1 in the same assay as above.
Procedure, shortened: as §1

Binder | SPOT peptide array binding signal intensity
NLPKRKPPKLQGPFS | 157

What follows are binders tested against CaBzz1-D2 in the same assay as above.
Procedure, shortened: as §1

Binder | SPOT peptide array binding signal intensity
NLPKRKPPKLQGPFS | 162

The binders below were run against CaCyk3 in the same assay as above.
Procedure, shortened: as §1

Binder | SPOT peptide array binding signal intensity
NLPKRKPPKLQGPFS | 102

Each binder was assayed against CaFus1 in the same assay as above.
Procedure, shortened: as §1

Binder | SPOT peptide array binding signal intensity
NLPKRKPPKLQGPFS | 186

What follows are binders tested against CaHof1 in the same assay as above.
Procedure, shortened: as §1

Binder | SPOT peptide array binding signal intensity
NLPKRKPPKLQGPFS | 0.5

Each binder was assayed against CaHse1 in the same assay as above.
Procedure, shortened: as §1

Binder | SPOT peptide array binding signal intensity
NLPKRKPPKLQGPFS | 119

What follows are binders tested against CaLsb1 in the same assay as above.
Procedure, shortened: as §1

Binder | SPOT peptide array binding signal intensity
NLPKRKPPKLQGPFS | ≤ 0

What follows are binders tested against CaLsb4 in the same assay as above.
Procedure, shortened: as §1

Binder | SPOT peptide array binding signal intensity
NLPKRKPPKLQGPFS | 127

What follows are binders tested against CaMyo5 in the same assay as above.
Procedure, shortened: as §1

Binder | SPOT peptide array binding signal intensity
NLPKRKPPKLQGPFS | ≤ 0

Each binder was assayed against CaNbp2 in the same assay as above.
Procedure, shortened: as §1

Binder | SPOT peptide array binding signal intensity
NLPKRKPPKLQGPFS | 2240

The binders below were run against CaRvs167 in the same assay as above.
Procedure, shortened: as §1

Binder | SPOT peptide array binding signal intensity
NLPKRKPPKLQGPFS | 1.67

What follows are binders tested against CaRvs167-3 in the same assay as above.
Procedure, shortened: as §1

Binder | SPOT peptide array binding signal intensity
NLPKRKPPKLQGPFS | 34.2

These binders were tested against CaSho1 in the same assay as above.
Procedure, shortened: as §1

Binder | SPOT peptide array binding signal intensity
NLPKRKPPKLQGPFS | 300

These binders were tested against CaSla1-D1-D2 in the same assay as above.
Procedure, shortened: as §1

Binder | SPOT peptide array binding signal intensity
NLPKRKPPKLQGPFS | 48

These binders were tested against CaSla1-D3 in the same assay as above.
Procedure, shortened: as §1

Binder | SPOT peptide array binding signal intensity
NLPKRKPPKLQGPFS | 0.5

What follows are binders tested against ScAbp1 in the same assay as above.
Procedure, shortened: as §1

Binder | SPOT peptide array binding signal intensity
NLPKRKPPKLQGPFS | 179
